# Screening data deposited in PubChem by several laboratories.
# In the library only some 1.8% were active in any assay of this set; here they are far more common.
# aDG glyco up: activators of alpha-DG glycosylation, primary screen, uHTS, Pro5-aDG cells, AlphaScreen. AID 624168, 2012. alpha-DG glycosylation AlphaScreen (IIH6); 0% Pro5, 100% B10-LARGE cell signal. 0.22% of 360,000 active. activation, % at 10 µM;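 active means activation of at least 8% versus controls, or a plate z-score of at least 8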;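 further: Pro5 are CHO cells carrying HIG-tagged alpha-DG that lacks glycosylation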
# A1 inh: caspase 3/7 activation in MEF A1-2A-BIM cells, primary screen, A1 inhibitor project, cell-based, luminescence, HTS; Caspase-Glo 3/7 luminescence, 3 h; percent of clofoctol response, vehicle zero; caspase activation, % (test concentration not listed); 0.066% of 330,000 active; AID 2462, 2010;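 active means over half of replicate activation scores above 10%, or exactly half above 10 with the replicate mean above 10; inconclusive means replicate mean below 10 yet half the replicates above 10; inactive means over half of replicates below 10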
# ARNT-TACC3 inh: disruptors of ARNT/TACC3 protein interaction, primary screen, biochemical, AlphaScreen, single concentration; AlphaScreen His-ARNT PAS-B/GST-TACC3 binding, luminescence; TACC3 fragment carries E629A point mutation; Transforming acidic coiled-coil-containing protein 3 (Homo sapiens), Q9Y6A5; 0.66% of 390,000 active; inhibition, % at 9.99 µM;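 active means mean inhibition of replicates at least 50% and at least half of replicates each reaching 50%; inconclusive means half or more replicates reach 50% but mean below 50%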
# AI-2 QS mod: Vibrio harveyi AI-2 quorum sensing modulators, primary screen, JMH597 strain, luminescence/OD600 ratio; Vibrio harveyi JMH597 AI-2 luminescence/OD600 ratio, 9 h; stronger effect = lower value; strain lacks LuxN and CqsS sensors; 0 = neutral-control median; activity change, % at 7.5 µM; 0.4% of 300,000 active; AID 2094, 2009; in the data active means activity change below about -75%, passing the limit was not always enough; inconclusive means no clear call, values can overlap the other calls;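 further: luminescence divided by OD600 gain over 9 h not by final OD600 alone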
# Mot1-301 SUMO: yeast Mot1-301 growth rescue at high temperature, primary screen, SUMOylation pathway inhibitor project, S. cerevisiae, ATP luminescence, 38.5C; S. cerevisiae Mot1-301 growth rescue; percent above DMSO median, 100 means doubled; growth rescue, % at 18.8 µM; 1% of 320,000 active;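 active means every valid replicate shows activation above 250% relative to neutral control wells; inactive means the rest, any valid replicate at or below 250%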
# Numbers stand for hits; n = inactive; u = inconclusive; x = no result shown; + = active, no number.
SMILES,aDG glyco up,A1 inh,ARNT-TACC3 inh,AI-2 QS mod,Mot1-301 SUMO
O=[N+]([O-])c1cc(Cl)cc(/C=N/NC(=S)Nc2ccc(S(=O)(=O)N3CCOCC3)cc2)c1O,n,n,70,n,n
CCc1ccc2c(c1)CCCN2C(=O)c1ccccc1C(=O)O,n,n,49.0,n,n
CCc1nnc(NC(=O)CCn2cnc3ccccc3c2=O)s1,n,n,n,n,n
CCCCC[n+]1ccn(C2=C([O-])c3ccccc3C(=O)/C2=N\S(=O)(=O)c2ccc(Br)cc2)c1,5.8,n,n,n,n
Cc1cccc(Nc2nc(-c3cccs3)cs2)n1,n,n,n,n,n
COC(=O)c1[nH]c2cc(C)ccc2c1NC(=O)CN1CCOCC1,n,n,n,n,n
O=C1COc2ccc(C(=O)COC(=O)c3ccccc3F)cc2N1,n,n,x,x,n
Nc1ccc(S(=O)(=O)NNC(=O)C(=O)NNc2ccccn2)cc1,n,n,74,n,n
O=C1c2ccccc2S(=O)(=O)c2cc(C(=O)N3CCC(O)CC3)ccc21,n,n,x,n,n
O=C(CSc1ncccn1)N1CCc2ccccc2C1,n,n,n,n,n
O=C(NCCCN1CCOCC1)C(=O)N/N=C/c1ccccc1O,n,n,69,n,n
CCOc1cc2c(C#N)c(N(CC)CC)nc(N)c2c(N)n1,n,n,n,n,n
COc1ccccc1OCCC(=O)OCC(=O)NC(C)c1ccccc1 (stereo unspecified),n,n,n,n,n
O=C(CN1C(=O)/C(=C/c2cccc(Br)c2)SC1=S)NC1=NCCS1,n,n,n,n,n
Cc1cccc(OCCn2c(NC(=O)c3ccco3)nc3ccccc32)c1,n,n,n,n,n
c1ccc(-c2nnc(-c3ccccn3)c(-c3ccccn3)n2)nc1,n,n,x,n,n
CCOc1ccccc1C(=O)OCC(=O)NCc1ccc2c(c1)OCO2,n,n,n,x,n
COc1ccc([N+](=O)[O-])cc1N1C(=O)c2cccnc2C1=O,n,n,50,n,n
Cc1ccc(NS(=O)(=O)c2sc3ccc(Cl)cc3c2C)cc1,n,n,x,n,665.3
C/C(=N\NC(=S)Nc1c(C)cccc1C)c1cc2ccccc2o1,n,n,x,n,322
Cc1sc(NC(=O)c2ccco2)c(C(c2cccnc2)N2CCN(C)CC2)c1C (stereo unspecified),n,n,n,n,x
CCCCCc1ccc(OCCCC[n+]2ccccc2)c(CCCCC)c1,n,n,x,n,n
COc1ccc(/C=C/C(=O)NC(=S)NCCc2ccc(OC)c(OC)c2)cc1,n,7.2,n,n,n
c1ccc(-c2nc(NCCCN3CCOCC3)c3ccccc3n2)cc1,n,n,n,n,n
Cc1ccc(-c2cc(N)n[nH]2)cc1,n,n,n,n,n
SMILES,aDG glyco up,A1 inh,ARNT-TACC3 inh,AI-2 QS mod,Mot1-301 SUMO
CC(=O)Oc1c(Br)cc(N(C(C)=O)S(=O)(=O)c2ccccc2)c2ccccc12,3.0,n,n,n,n
O=S(=O)(c1ccc(NC(=S)N/N=C/c2ccc(O)c(O)c2)cc1)N1CCOCC1,n,n,n,n,n
O=C(c1ccccc1)c1c[nH]c(C(=O)NNc2ccccc2)c1,n,n,n,n,404
O=C(c1ccc(-n2cnnn2)cc1)N1CCOCC1,n,n,n,n,303
CCCC#Cc1ccc2c(c1)O[C@H](CN(C)C(=O)CC)[C@@H](C)CN([C@@H](C)CO)S2(=O)=O,x,x,n,x,x
Cc1cccc(C)c1NC(=O)CN1CCN(C(=O)C2CCC2)CC1,n,x,n,x,x
O=C(CSc1ccc2nnc(-c3ccccn3)n2n1)N1CCN(c2ccccc2)CC1,n,n,67,n,n
O=C(Nc1nc(-c2ccccn2)cs1)c1ccc(S(=O)(=O)N2CCCCC2)cc1,x,n,x,u,n
O=C(Cc1ccccn1)NCC[C@@H]1CC[C@@H](NS(=O)(=O)c2ccc(Cl)cc2)[C@@H](CO)O1,x,x,n,x,x
O=C(CSc1ccc2nnc(-c3ccncc3)n2n1)Nc1ccc2c(c1)OCO2,n,n,n,n,n
COC(=O)C1(c2ccccc2)NC(c2ccc(O)cc2)C2C(=O)N(c3ccc4c(c3)OCO4)C(=O)C21 (stereo unspecified),n,n,n,n,259.5
Nc1cc(N2CCOCC2)c(Cl)cc1[N+](=O)[O-],n,n,n,n,n
CC(C)(C)c1ccc(CNC(=O)c2ccc3c(c2)NC(=O)CO3)cc1,n,n,n,n,331.4
CN(C)CC#Cc1ccc([C@@H]2[C@H](CO)N3CCCCN(CC4CCOCC4)C[C@@H]23)cc1,x,x,n,x,x
CCOc1cc(C(=O)CSc2nnc(CNc3ccc(Cl)cc3)o2)ccc1NC(=O)CC,n,8.7,n,n,n
O=C(O)CCN1C(=O)/C(=C/c2ccc(-c3nc4ccccc4s3)o2)SC1=S,n,n,63.5,n,n
CCC(=O)c1ccc(OCC(O)CN2CCN(S(=O)(=O)N3CCCCC3)CC2)cc1 (stereo unspecified),n,n,n,n,286
Nc1nc(NC(=O)/C=C\C(=O)O)nn1-c1ccccc1,n,n,74,n,n
O=C(CSc1nc2nn(-c3ccccc3)c(=O)c-2c2n1CCCCC2)Nc1ccc(OC(F)F)cc1,n,n,n,x,n
CNC[C@@H]1Oc2cc(C#Cc3ccccn3)ccc2S(=O)(=O)N([C@H](C)CO)C[C@H]1C,x,x,46,x,x
Cc1cc(NC(=O)COc2ccc(C)c(C)c2)no1,n,n,n,n,n
C[C@@H]1CN([C@@H](C)CO)S(=O)(=O)c2ccc(Br)cc2O[C@H]1CN(C)C(=O)CN(C)C,n,x,n,x,x
CCN(CC)CCCNC(=S)N(CCCO)Cc1cc2cc3c(cc2[nH]c1=O)OCO3,n,n,n,n,n
O=C(O)CNC(=S)N(Cc1ccccc1F)C1CCCCC1,n,n,n,n,+
O=S(=O)(c1ccc(NC(=S)NN=Cc2ccccc2O)cc1)N1CCCCC1,n,x,46,x,x
Cc1cccc(NC(=O)C(CC(C)C)NC(=O)C2CCC(C)CC2)n1 (stereo unspecified),n,n,n,n,n
O=C(Nc1ccc([N+](=O)[O-])cc1)C(Cc1ccccc1)N1C(=O)c2cccc3cccc(c23)C1=O (stereo unspecified),n,5.5,n,n,n
NC(=S)NNc1ccnc2cc(Cl)ccc12,n,n,n,n,n
NC(=O)C1CCN(CC(=O)Nc2cc(Cl)ccc2Oc2ccccc2)CC1,n,n,n,n,321.2
CCCC(C)c1nnc(NC(=O)CN2C(=O)c3ccccc3C2=O)s1 (stereo unspecified),n,n,n,-88,x
